Shown is part of a subset that was picked to be rich in hits.
Pf Dd2 growth: Plasmodium falciparum Dd2 growth inhibition; AID 1347417; P. falciparum Dd2 growth, SYBR Green, 72 h; Potency, µM (highest dose often 28.9 µM), inactives show at the top dose activity, negative = inhibition, most hits filed as inhibitors; 4.3% of 120,000 active; active means well fitted inhibition curve with a large enough effect;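 further: plate controls were DMSO vehicle for no effect and reference drug for full effect; nearly all actives have a fitted effect of over 65% in size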
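Infected erythrocytes (Dd2, 0.3% parasitemia, 2.5% hematocrit final) are added to compound in RPMI-1640/Albumax II medium, grown 72 h at 37C in low oxygen, then lysed with saponin/Triton-X containing SYBR Green and read by fluorescence.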
* hit, by the source's call; i = inactive; ! = not active in a repeat; [ ] = remark or other dose. Potency means the concentration at half of the fitted maximal effect.

SMILES | Pf Dd2 growth
Cc1ccc(NC(=O)CN(C)S(=O)(=O)c2cccc3cccnc23)cc1F | i
Cc1ncc2c(c1CNC(=O)c1cccc(OC(F)F)c1)CCNC2 | -12%
CS(=O)(=O)N1CCOc2ccc(CCC(=O)N3CCC(C(N)=O)CC3)cc2C1 | 21%
COc1ccccc1OCc1cc(C(=O)N2CCN(c3cnccn3)CC2)n[nH]1 | -22%
COc1ccccc1N1CCN(C(=O)Cn2c(=O)nc(-c3ccccc3)c3ccccc32)CC1 | 11µM*
Cc1ccc(-n2ncc(C(=O)NCCCN3CCN(C)CC3)c2C2CCN(C(=O)OC(C)(C)C)CC2)c(C)c1 | i
CN1C[C@H](O)C[C@H]1c1nnc2n1CCN(C(=O)CC1CCCCC1)CC2 | 6%
N#Cc1ccccc1CN1CCC(Cc2nncn2-c2ccccc2)CC1 | -12%
Cc1ccc(C2=Nc3ccccc3N(CC(=O)NCc3ccc(F)cc3)C(=O)C2)cc1C | -17%
C=Cc1ccc(Cn2c(C(=O)O)c(CNCc3ccccc3)c3ccc(OC)cc32)cc1 | 11µM*
c1cnc2[nH]cc(-c3nc4ccncc4[nH]3)c2c1 | 10µM*!
CN1C(=O)CCCCC1C(=O)NC1CCCCC1 (configuration not stated) | -4%
COc1ccc(-c2cc(-c3cccc(CO)c3)cn3cncc23)cn1 | 4µM*
COc1cccc(CCC(=O)NCC23CCCC=C2N(C)C(=O)CC3)c1 (configuration not stated) | -6%
CCN(CC)C(=O)c1sc2c(c1C)c(=O)n(-c1ccc(C)c(C)c1)c(=O)n2Cc1cc(=O)n2c(C)cccc2n1 | -7%
COc1ccc(CCNC(=O)CN2C(=O)NC3(CCC(C)CC3)C2=O)cc1OC (configuration not stated) | i
CCOc1cc(=O)n2c(c1C(=O)NCc1cccc(F)c1)CCCCC2 | 25%
CN1CCCCCCN(C(=O)NCCc2ccccc2)[C@H]2CCC[C@H]2C1=O | -8%
O=S(=O)(c1cccc(Cl)c1)n1c(/C=C/c2ccccc2Cl)nc2ccccc21 | i
O=C1NC(=NC2CCCC2)C2(CCCN([S+](=O)([O-])c3cccc(C(F)(F)F)c3)C2)N1c1cc(F)cc(F)c1 (configuration not stated) | 10µM*!
O=C(c1ccccc1)N1CCC(Oc2ccccc2)C1 (configuration not stated) | -4%
CCCS(=O)(=O)NC[C@H]1C[C@@H]2CCN1C[C@@H]2c1cc(-c2ccccc2Br)nc(C)n1 | i
Cn1nc(-c2cccs2)cc1[C@H]1CN2CC[C@H]1C[C@@H]2COC(=O)Nc1cccc(C(F)(F)F)c1 | -8%
COCCC1(NS(C)(=O)=O)CCN(C(=O)NCC(C)C)CC1 | 3%
O=C(Nc1ccc2nc(SCCOc3ccccc3)sc2c1)c1cccs1 | 3.2µM*
SMILES | Pf Dd2 growth
CCCCN(C)C(=O)c1cccc2c1CCN2C(=O)Nc1ccc(OC)cc1 | 14µM*
CCOC(=O)c1c(C)sc(-c2c(-c3cc(C)ccc3C)[nH]c3c2c(=O)[nH]c(=O)n3C)c1O | -6%
Cc1ccc(C2=NC3(CCN(C(=O)c4c[nH]c5ccccc45)CC3)ON2)cc1 | -13%
Cc1cccc(NC(=O)CSc2ncc3c(n2)-c2cc(Cl)ccc2N(C)S3(=O)=O)c1C | i
O=C(NCc1ccccc1)c1ccc(-c2cccc3c2CCNC3)o1 | 11µM*
Cc1ccc(N2CCN(C(=O)c3cnn(-c4ccc(F)cc4F)c3C3CCN(C(=O)OC(C)(C)C)CC3)CC2)c(C)c1 | 7.9µM*
Cc1ccc(-c2cn3c(n2)CO[C@@H](CNCc2ccc(-c4ccccn4)cc2)C3)cc1 | 13µM*
CC1=C[C@@H](CNC(=O)C(C)(C)C)[C@H](C(C)C)C[C@H]1CC(=O)N1CCN(c2ccccn2)CC1 | -6%
COc1ccccc1NC(=O)Cn1c(=O)n(Cc2ccco2)c(=O)c2cccnc21 | 13%
COc1ccc(C(=O)N2CCC[C@H]2c2nc(-c3ccc(C)cc3)no2)cc1F | i
CCN1C(=O)C2CC3(CCN(C(=O)CCc4ccccc4)CC3)CN2C1=O (configuration not stated) | -21%
COc1cccc(CNC(=O)c2c[nH]c3ncccc23)c1 | -10%[44.1 µM]
C#CCN(C)C[C@H]1CN2CC[C@H]1C[C@@H]2CNS(=O)(=O)c1ccc(Cl)cc1 | i
CCN(CC)S(=O)(=O)c1ccc(C(=O)NCCSc2c(-c3ccc(F)cc3)[nH]c3ccccc23)cc1 | 6.3µM*
O=C(O)CCn1ncc2cc(OCc3ccc(-c4cccc(CO)c4)cc3)ccc21 | i
c1cc2nc(C3CCNC3)[nH]c2cn1 (configuration not stated) | i
CC(=O)Nc1ccc2nc(SCCOc3ccccc3Cl)sc2c1 | i
NC(=O)[C@H](Cc1cccs1)NC(=O)C1=C[C@@H](NC(=O)c2cccnc2)[C@@H](O)[C@H](O)C1 | 45%[44.1 µM]
O=C([C@@H]1C[C@H](Oc2cccnc2)CN1S(=O)(=O)Cc1ccccc1F)N1CCOCC1 | 10%
O=C(NCCCN1CCCCCC1)c1ccc2c(c1)sc1nc(-c3ccccc3)cn12 | 10µM*
Cc1cc(C)c(NC(=O)Cn2c(=O)n(Cc3ccccc3)c(=O)c3c(C)c(C(=O)N(C)C)sc32)c(C)c1 | -27%
CN(C)c1cccc(C(=O)N2CCC(n3cc(-c4nc(-c5ccccc5)no4)nn3)CC2)c1 | -17%
CN1CCC2(CC1)CCN(Cc1ccc(OCC(O)CN3CCCCC3)cc1)C2 (configuration not stated) | -13%
COc1ccc(CCC(=O)N2CC3CC(C2)[C@H]2CCCC(=O)N2C3)cc1 (some centres not stated) | 0%
CC1(COc2ccc(-c3nc(COc4ccccc4)no3)cn2)CCCNC1 (configuration not stated) | i
SMILES | Pf Dd2 growth
COc1ccc(-c2cc(-c3cccc(O)c3)cn3cncc23)cc1 | 1.3µM*
Cc1ccc(NC(=O)N2C[C@@H](F)C[C@H]2C(=O)N2CCc3ccccc3C2)cc1Cl | 3%
COCC(=O)N1CCC2(CC1)OC(=O)N(CCOc1ccccc1)C2(C)c1cccnc1 (configuration not stated) | -25%[44.1 µM]
CCn1cnnc1CCNC(=O)c1cc(-c2ccc(C)cc2)nc2ccccc12 | -11%
Cc1cnc(CC2CCN(C(=O)c3nn(C)c4ccccc34)C2)n1CC1CC1 (configuration not stated) | i
COc1cccc(N2C(=O)[C@@H]3C[C@@H](NC(=O)CSC)CCN3C2=O)c1 | 28%[44.1 µM]
